Assay results reported in PubChem BioAssay (Tox21).
Records with an inconclusive call do not appear. Active and inactive are the calls of the source. Unless noted, calls come from the whole dose curve; as a rule, active = well fitted curve in the direction sought with a large enough effect in the repeat runs; inconclusive = weak or mixed curves; inactive = no such curve, though single readings can be large; an effect the other way counts as inactive or inconclusive.

Assays:
[1] = qHTS assay to identify small molecule agonists of the peroxisome proliferator-activated receptor delta (PPARd) signaling pathway - cell viability counter screen (AID 743211); note: nearly all actives have a fitted effect of over 55% in size
Procedure, shortened: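 Following 5 h plating at 37 C and 5% CO2, PPARd UAS-bla HEK293H cells took up test compounds for 17 h. Viability was quantified by luminescence 30 min after CellTiter-Glo addition at room temperature.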

[2] = target: Peroxisome proliferator-activated receptor delta (Homo sapiens) (UniProt Q03181); test: qHTS assay to identify small molecule agonists of the peroxisome proliferator-activated receptor delta (PPARd) signaling pathway (AID 743212; calls by dose curve)
Procedure, shortened: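 Tox21 library screened in GeneBLAzer PPARd UAS-bla HEK293H cells. After compound treatment at 37 C, a FRET-based beta-lactamase substrate was applied for 2 h and fluorescence recorded.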

[3] = qHTS assay to identify small molecule antagonists of the peroxisome proliferator-activated receptor delta (PPARd) signaling pathway - cell viability counter screen (AID 743213); note: nearly all actives have a fitted effect of over 50% in size
Procedure, shortened: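 Viability counter-screen, qHTS format: PPARd-bla HEK293H, L165041 300 nM final, 17 h compound exposure at 37 C, CellTiter-Glo luminescence after 30 min RT.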

[4] = target: Peroxisome proliferator-activated receptor delta (Homo sapiens) (UniProt Q03181); test: qHTS assay to identify small molecule antagonists of the peroxisome proliferator-activated receptor delta (PPARd) signaling pathway (AID 743215; active = well fitted inhibition curve with a large enough effect in the signal ratio in the repeat runs, not every such curve was filed as active; the % refers to the signal ratio;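 note: cells stimulated with agonist L165041 at 300 nM final during compound exposure; series mostly up to about 62 µM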)
Procedure, shortened: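 Cells: HEK293H with a UAS-driven beta-lactamase reporter responsive to PPARd. Compounds were co-added with L165041 (300 nM, final) and incubated 17 h at 37 C before a 2 h room-temperature FRET substrate step and fluorescence reading.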

[5] = qHTS assay to identify small molecule agonists of the farnesoid-X-receptor (FXR) signaling pathway - cell viability counter screen (AID 743218); note: nearly all actives have a fitted effect of over 45% in size
Procedure, shortened: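 Cells were seeded, left 5 h at 37 C and 5% CO2, then dosed with compound in DMSO for 16 h. After the beta-lactamase FRET read, CellTiter-Glo was added and luminescence measured 30 min later.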

[6] = target: Bile acid receptor (Homo sapiens) (UniProt Q96RI1); test: qHTS assay to identify small molecule agonists of the farnesoid-X-receptor (FXR) signaling pathway (AID 743220; active = well fitted activation curve with a large enough effect in the signal ratio in the repeat runs, not every such curve was filed as active; the % refers to the signal ratio)
Procedure, shortened: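 FXR-UAS-bla HEK 293T cells carrying a UAS-driven beta-lactamase reporter were plated for 5 h at 37C/5% CO2, then exposed to DMSO-dissolved Tox21 10K compounds for 16 h at 37C. A LiveBLAzer B/G FRET substrate was loaded for 2 h at room temperature before fluorescence reading.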

[7] = qHTS assay to identify small molecule antagonists of the farnesoid-X-receptor (FXR) signaling pathway - cell viability counter screen (AID 743221; active = well fitted cell-killing curve with a large enough effect in the repeat runs, not every such curve was filed as active; note: nearly all actives have a fitted effect of over 50% in size)
Procedure, shortened: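 Compound effects on cell number were measured as CellTiter-Glo luminescence in HEK 293T cells expressing FXR-UAS-bla, after 16 h at 37 C with 50 uM CDCA (final).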

[8] = target: Vitamin D3 receptor (Homo sapiens) (UniProt P11473); test: qHTS assay to identify small molecule antagonists of the vitamin D receptor (VDR) signaling pathway (AID 743223; active = well fitted inhibition curve with a large enough effect in the signal ratio in the repeat runs, not every such curve was filed as active; the % refers to the signal ratio)
Procedure, shortened: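 Beta-lactamase activity in VDR-bla cells is measured by FRET substrate fluorescence (2 h, room temperature) after cells spend 16 h at 37C with test compound and 3 nM final 1alpha,25-dihydroxyvitamin D3.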

[9] = target: Vitamin D3 receptor (Homo sapiens) (UniProt P11473); test: qHTS assay to identify small molecule agonists of the vitamin D receptor (VDR) signaling pathway (AID 743222; calls by dose curve)
Procedure, shortened: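 Cells carrying a VDR-driven beta-lactamase reporter are seeded at 2,000 per well and rested 4 h. Compounds in DMSO are added for 16 h at 37C, and FRET substrate fluorescence is measured after 2 h at room temperature.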

[10] = target: Bile acid receptor (Homo sapiens) (UniProt Q96RI1); test: qHTS assay to identify small molecule antagonists of the farnesoid-X-receptor (FXR) signaling pathway (AID 743217; active = well fitted inhibition curve with a large enough effect in the signal ratio in the repeat runs, not every such curve was filed as active; the % refers to the signal ratio)
Procedure, shortened: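 Cells carrying a UAS-driven beta-lactamase reporter (GeneBLAzer FXR-UAS-bla HEK 293T) were plated and rested 5 h at 37 °C. Compounds in DMSO were added alongside chenodeoxycholic acid agonist at 50 uM final and left 16 h at 37 °C before FRET substrate readout.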

Measured: Potency

Vitamin D3 receptor (Homo sapiens), sequence (P11473 whole entry, looked up): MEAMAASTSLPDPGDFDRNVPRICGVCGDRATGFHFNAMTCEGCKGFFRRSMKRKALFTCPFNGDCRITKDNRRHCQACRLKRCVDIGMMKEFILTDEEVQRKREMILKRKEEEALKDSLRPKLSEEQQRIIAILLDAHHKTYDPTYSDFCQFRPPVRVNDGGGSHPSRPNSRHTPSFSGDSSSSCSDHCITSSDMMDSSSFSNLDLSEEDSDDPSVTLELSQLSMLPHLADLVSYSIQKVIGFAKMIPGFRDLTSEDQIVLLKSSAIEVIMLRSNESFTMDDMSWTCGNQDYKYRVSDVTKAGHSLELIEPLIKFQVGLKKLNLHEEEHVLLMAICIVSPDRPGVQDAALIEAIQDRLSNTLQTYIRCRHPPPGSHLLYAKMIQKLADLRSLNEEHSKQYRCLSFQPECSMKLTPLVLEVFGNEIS
Bile acid receptor (Homo sapiens), sequence (Q96RI1 whole entry, looked up): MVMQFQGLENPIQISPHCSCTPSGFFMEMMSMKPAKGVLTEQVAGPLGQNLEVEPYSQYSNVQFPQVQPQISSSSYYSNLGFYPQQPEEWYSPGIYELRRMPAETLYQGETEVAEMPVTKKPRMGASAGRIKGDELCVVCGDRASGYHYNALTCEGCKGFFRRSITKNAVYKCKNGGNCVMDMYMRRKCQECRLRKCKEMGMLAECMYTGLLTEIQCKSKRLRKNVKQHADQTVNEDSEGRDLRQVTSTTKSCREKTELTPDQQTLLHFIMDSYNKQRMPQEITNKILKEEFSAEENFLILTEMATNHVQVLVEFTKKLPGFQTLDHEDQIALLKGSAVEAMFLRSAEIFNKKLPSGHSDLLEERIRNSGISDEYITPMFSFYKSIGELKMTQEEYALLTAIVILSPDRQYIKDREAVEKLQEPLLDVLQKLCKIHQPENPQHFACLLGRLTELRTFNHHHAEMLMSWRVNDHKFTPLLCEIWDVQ
Peroxisome proliferator-activated receptor delta (Homo sapiens), sequence (Q03181 whole entry, looked up): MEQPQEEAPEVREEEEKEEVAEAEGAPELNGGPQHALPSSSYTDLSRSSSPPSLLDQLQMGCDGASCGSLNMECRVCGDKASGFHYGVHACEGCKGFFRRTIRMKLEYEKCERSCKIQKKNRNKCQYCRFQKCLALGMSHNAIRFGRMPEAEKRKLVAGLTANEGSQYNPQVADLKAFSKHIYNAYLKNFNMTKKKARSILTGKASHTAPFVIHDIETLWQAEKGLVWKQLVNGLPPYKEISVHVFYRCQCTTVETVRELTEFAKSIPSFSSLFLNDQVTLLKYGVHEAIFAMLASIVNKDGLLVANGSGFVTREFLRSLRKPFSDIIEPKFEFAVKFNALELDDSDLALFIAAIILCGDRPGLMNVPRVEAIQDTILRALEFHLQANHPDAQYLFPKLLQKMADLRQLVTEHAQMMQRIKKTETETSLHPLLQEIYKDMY

NNS(=O)(=O)c1ccc(Oc2ccc(S(=O)(=O)NN)cc2)cc1
not listed: [9] | [10]
inactive: all other assays above

Cc1nnc(SCC2=C(C(=O)O)N3C(=O)[C@@H](NC(=O)Cn4cnnn4)[C@H]3SC2)s1
inactive: [1] | [2] | [3] | [4] | [5] | [7]

CCCc1c2oc(C(=O)O)cc(=O)c2cc2c(=O)cc(C(=O)O)n(CC)c12
not listed: [9] | [10]
inactive: all other assays above

O=C1C=CC(=O)O1
not listed: [8] | [9] | [10]
inactive: all other assays above

CCOc1ccc(NS(=O)(=O)c2ccc(N)cc2)nn1
inactive: [1] | [2] | [3] | [4] | [5] | [7]

O=c1[nH]c(=O)n([C@H]2C[C@H](O)[C@@H](CO)O2)cc1C(F)(F)F
not listed: [9] | [10]
inactive: all other assays above

CCOC(=O)C1CC(=O)C(=C(O)C2CC2)C(=O)C1 (stereo not drawn)
not listed: [10]
inactive: all other assays above

CN1CCN(N)CC1
not listed: [8] | [9] | [10]
inactive: all other assays above

CCCCCCCCCC/C=C/C#N
inactive: all assays above

N#Cc1ccc(C(c2ccc(C#N)cc2)n2cncn2)cc1
inactive: all assays above

Cc1ccc([N+](=O)[O-])cc1Cl
not listed: [7]
inactive: all other assays above

CC1(C)S[C@@H]2[C@H](NC(=O)C(C(=O)O)c3ccccc3)C(=O)N2[C@H]1C(=O)O (stereo partly drawn)
not listed: [6] | [9]
inactive: all other assays above

CC(=O)N(CC(O)CN(C(C)=O)c1c(I)c(C(=O)NCC(O)CO)c(I)c(C(=O)NCC(O)CO)c1I)c1c(I)c(C(=O)NCC(O)CO)c(I)c(C(=O)NCC(O)CO)c1I (stereo not drawn)
not listed: [9]
inactive: all other assays above

CC1=C(O)C(=O)OC1C (stereo not drawn)
not listed: [8]
inactive: all other assays above

O=C(Cl)c1cccc([N+](=O)[O-])c1
not listed: [8]
inactive: all other assays above

C1CSCCS1
not listed: [6] | [8] | [10]
inactive: all other assays above

COc1cc(N)c(Cl)cc1C(=O)NC1CCN(Cc2ccccc2)CC1
not listed: [10]
inactive: all other assays above

C[C@@H]1CN(c2c(F)c(F)c3c(=O)c(C(=O)O)cn(C4CC4)c3c2F)C[C@H](C)N1
not listed: [8] | [9] | [10]
inactive: all other assays above

Cc1ccsc1C(=CCCN1CCC[C@@H](C(=O)O)C1)c1sccc1C
inactive: [1] | [2] | [3] | [4] | [5] | [7]

OC[C@H]1O[C@@H](O[C@H]2[C@H](O)[C@@H](O)[C@H](O)O[C@@H]2CO)[C@H](O)[C@@H](O)[C@H]1O
not listed: [8] | [9] | [10]
inactive: all other assays above

O=C1Nc2ccc([N+](=O)[O-])cc2C1=O
inactive: [1] | [2] | [3] | [4] | [5] | [7]

CCN(CC)CCNC(=O)COc1ccc(Cl)cc1
inactive: [1] | [2] | [3] | [4] | [5] | [7]

ICCc1ccccc1
inactive: [1] | [2] | [3] | [4] | [5] | [7]

CCN(CC)C(=O)N(CC)CC
not listed: [5]
inactive: all other assays above

CCCCCCCCOC(=O)CCCCCCCCC(=O)OCCCCCCCC
not listed: [8]
inactive: all other assays above

FC(F)(F)C(F)(F)C(F)(F)C(F)(F)C(F)(F)C(F)(F)C(F)(F)C(F)(F)Br
inactive: all assays above

COC(=O)C(C)O (stereo not drawn)
not listed: [8] | [9] | [10]
inactive: all other assays above

CCCCC(CC)COC(=O)COc1cc(Cl)c(Cl)cc1Cl (stereo not drawn)
not listed: [8] | [9] | [10]
inactive: all other assays above

FC(F)(F)C(Cl)(Cl)Cl
not listed: [8]
inactive: all other assays above

C=CC(C)(O)CC/C=C(\C)CCC=C(C)C (stereo not drawn)
not listed: [8] | [9] | [10]
inactive: all other assays above

CS(=O)(=O)c1ccc([C@@H](O)[C@@H](CF)NC(=O)C(Cl)Cl)cc1
not listed: [8] | [9]
inactive: all other assays above

CCOC(=O)NCCC[Si](OCC)(OCC)OCC
not listed: [6] | [8] | [10]
inactive: all other assays above

CO[C@@]1(NC(=O)CSCC#N)C(=O)N2C(C(=O)O)=C(CSc3nnnn3C)CS[C@@H]21
inactive: [1] | [2] | [3] | [4] | [5] | [7]

NCCC(O)(P(=O)(O)O)P(=O)(O)O
not listed: [8] | [9] | [10]
inactive: all other assays above

COc1cc(C)ccc1C(C)C
not listed: [10]
inactive: all other assays above

O=C(O)[C@@H]1CSCN1
not listed: [6] | [8] | [10]
inactive: all other assays above

O=C(O)[C@@H](O)[C@H](O)[C@H](O)[C@@H](O)C(=O)O
inactive: [1] | [2] | [3] | [4] | [5] | [7]

CN1CCN(c2c(F)cc3c(=O)c(C(=O)O)cn4c3c2SCC4)CC1
inactive: all assays above

CCN1CC(CCN2CCOCC2)C(c2ccccc2)(c2ccccc2)C1=O (stereo not drawn)
inactive: [10]

CCOC(=O)c1cc(=O)c2c(OCC(COc3cccc4oc(C(=O)OCC)cc(=O)c34)OC(=O)[C@@H](N)CCCCN)cccc2o1
inactive: [10]

CCC1(C)NC(=O)NC1=O (stereo not drawn)
not listed: [2] | [8] | [10]
inactive: all other assays above

CC(C)S
inactive: [1] | [3] | [4] | [5] | [7] | [9]

Nc1ccc2ccccc2c1S(=O)(=O)O
not listed: [2] | [6] | [10]
inactive: all other assays above

CCN(O)CC
not listed: [3] | [6] | [10]
inactive: all other assays above

CCCCNc1ccc(C(=O)OCCN(CC)CC)cc1
inactive: [1] | [2] | [4] | [5] | [7]

Cn1cnc2c(F)c(Nc3ccc(Br)cc3Cl)c(C(=O)NOCCO)cc21
not listed: [2]
inactive: all other assays above

COc1nc(C)nc(NC(=O)NS(=O)(=O)c2ccccc2OCCCl)n1
not listed: [2] | [8]
inactive: all other assays above

O=c1[nH]cnc2c1ncn2[C@@H]1O[C@H](CO)[C@@H](O)[C@H]1O
not listed: [2] | [10]
inactive: all other assays above

COC(=O)/C=C(/C)N
not listed: [2] | [10]
inactive: all other assays above

Nc1ccc(Oc2ccc(N)c(N)c2)cc1
not listed: [2] | [10]
inactive: all other assays above

CC(=O)OC(C)OC(C)=O
not listed: [2]
inactive: all other assays above

CCCC1CCC(=O)O1 (stereo not drawn)
not listed: [2] | [6] | [10]
inactive: all other assays above

OCc1c2ccccc2cc2ccccc12
not listed: [2] | [6] | [10]
inactive: all other assays above
